PubChem BioAssay AID651567 (National Center for Advancing Translational Sciences (NCATS), 2012)
The campaign covered roughly 1,200 compounds. About 10 (0.8%) were called active. Not shown: some 4% with an inconclusive outcome. The sample as a whole holds a higher share of actives than the screen did. Unmarked numbers belong to inactive results. Calls come from the whole dose curve; as a rule, active = well fitted inhibition curve with a large enough effect; inconclusive = small, poorly fitted or top-dose-only effect; inactive = no such curve, though single readings can be large or run the other way.

Assay: qHTS Assay to Find Inhibitors of Chronic Active B-Cell Receptor Signaling: Hit Validation in OCI-Ly3 Assay
Conditions: OCI-Ly3 IkB-luciferase reporter, Chroma-Glo luminescence, 4 h; series mostly up to 46.1 µM; activity change, negative = inhibition: at the top concentration
Text: Diffuse large B-cell lymphoma (DLBCL) is the most common category of non-Hodgkin lymphoma, with ~20,000 new cases per year in the United States. DLBCL should be regarded as a collection of different neoplasms. Microarray gene expression analysis has defined two principal types of DLBCL, named for their similarity to normal B cell stages or activation states: a germinal center B-cell (GCB) type, and an activated B-cell (ABC) type. In ABC-DLBCL, a constitutive high-level activity of the NF-kappaB family of transcription factors has been observed (1) and NF-kappaB target genes are more highly expressed in ABC primary tumors than in GCB tumors. Functional studies have shown a constitutive high-level activity of the IkappaB (inhibitor of kappa-B) kinase (IKK) complex. […] Further analysis of DLBCL primary tumors for NF-kappaB target gene expression imply that although CARD11 is required for constitutive IKK activity in all ABC-DLBCL lines, mutations in CARD11 may be the root cause of IKK activation only in lines or tumors with such mutations. In other words, CARD11 mutations may explain NF-kappaB activation in only 10% of ABC-DLBCL cases. […] This process has been termed 'chronic active BCR signaling' (CABS). The goal of this screen is to find small-molecule inhibitors of the CABS pathway found in ABC-DLBCL lines using a cell-based assay that measures IkappaBalpa stability, which has already been extensively validated in the OCI-Ly3 line (PubChem AID:445; REF: 4). […] Hits from the primary screen were tested in this selectivity secondary assay. NIH Molecular Libraries Probe Production Network [MLPCN] NIH Chemical Genomics Center [NCGC] MLPCN Grant: R03 DA031086 PI Name: Dr. R. Eric Davis
Cells were seeded in 1536-well plates at 5000 cells/3ul in IMDM medium containing 0.5% FBS, w/o phenol red, L-glutamine, 25 mM HEPES, 3 mg/ml sodium bicarbonate. After centrifugation for 1 min. at 1000 rpm, 23 nl of compounds or DMSO were delivered to each well using a pin tool. Then 1ul 80ng/ml doxycycline was dispensed into white solid 1536-well plates and the plates were incubated at 37C/5% C02 in a cell incubator for 4 hrs. Then 4 ul Chroma-Glo luminescent substrate mix (Promega) was added to each well. The plate was incubated at R.T. for 10-15 min. The plates were measured on a ViewLux plate reader for green luminescence (540/20 nm filter) and red luminescence (618/8 nm filter). The green and red luminescent signals were corrected for red and green luminescence filter overlap using previously determined filter calibration constants (determined using the procedure outlined in the Promega Technical Manual). The %Activity was determined from the ratio of corrected green/red luminescent values. Green luminescent and ratio %Activity was determined by normalizing to the difference in signal between basal cells (0% Activity) and cells incubated with 10 uM of the proteasome inhibitor MG-132 (100% Activity). Red luminescent %Activity was normalized to the difference between red luminesence in basal cells (0%Activity) and zero luminescence (-100% Activity). Concentration-response curves were fitted to the signals arising from the green luminescence (I-kappa-B-alpha-luciferase fusion; IkB-luc) and the red luminescence (unfused luciferase; luc) as well as the calculated ratio. The concentration-effect curves were then classified based on curve quality (r2), response magnitude and degree of measured activity. Compounds were then categorized based on their concentration-response curves for all three datasets (Ikb-luc, luc and ratio).
% is set by controls: 0 for no effect and ±100 for the full control effect; potency is the fitted concentration of half-maximal effect.

First: CCOc1cc(C(=O)N/N=C/C(Br)=C/c2ccccc2)cc(OCC)c1OCC
Second: CCOc1cc(/C=C(/C#N)C(=O)Nc2ccc(O)cc2)cc(Br)c1O
The “activity change, negative = inhibition” value of the first is higher: -11.1% for the first, -11.9% for the second.

First: CCOC(=O)c1ccc(NC(=O)Nc2ccon2)cc1
Second: COc1ccc(C(C)=O)cc1COC(=O)c1ccc(N)c([N+](=O)[O-])c1
The “activity change, negative = inhibition” value of the first is lower: -4.1% for the first, -0.216% for the second.

Going from `Cc1ccccc1Nc1c(N)c(=O)oc2ccccc12` to `Cc1onc(-c2ccccc2)c1-c1nc2cc(Cl)ccc2c(=O)o1`, the “activity change, negative = inhibition” value falls from -0.754% to -14.1%.

First: COc1cc(/C=C/c2ccc3cccc(O)c3n2)c(Br)cc1O
Second: COc1cc(/C=C/c2ccc3cccc(O)c3n2)cc(OC)c1OC
The “activity change, negative = inhibition” value of the first is lower: 31% for the first, 122% for the second.

Going from `Fc1ccc(/C=N/NC2=Nc3cccc4cccc2c34)cc1` to `O=C(N/N=C/c1ccc(O)cc1)c1[nH]c2ccc(Br)cc2c1-c1ccccc1`, the “activity change, negative = inhibition” value falls from -1.29% to -7.64%.

First: CNC(=O)c1cccc(NC(=O)C(C)c2ccc3cc(OC)ccc3c2)c1 (configuration not stated)
Second: CCCNS(=O)(=O)c1cccc(C(=O)OCc2cc(=O)oc3cc(OC)ccc23)c1
The “activity change, negative = inhibition” value of the first is higher: -3.81% for the first, -16.4% for the second.

Going from `COC(=O)c1ccc(C)c(NS(=O)(=O)c2ccc3c(c2)OCCO3)c1` to `CCOC(=O)c1c(C)oc2c1cc(NS(=O)(=O)c1ccc(C(=O)O)cc1)c1ccccc12`, the “activity change, negative = inhibition” value falls from -3.3% to -5.36%.

Compared with `CCN(CC)c1ccc(-c2nn3c(-c4n[nH]c5c4CCC5)nnc3s2)cc1`, `c1ccc(-c2cc(-c3nnc4n3N=C(c3ccc5ccccc5c3)CS4)[nH]n2)cc1` is higher in “activity change, negative = inhibition” value: -7.08% for the first, -4.31% for the second.

First: CC1C(=O)N2CCCc3cc(NC(=O)c4ccccc4Br)cc1c32 (configuration not stated)
Second: Cc1cc(=O)c(C(=O)Nc2cccc(N3CCCC3=O)c2)nn1-c1ccccc1Cl
The “activity change, negative = inhibition” value of the first is lower: -10.2% for the first, -0.879% for the second.

Compared with `O=C(Nc1ccc(N2CCCC2)cc1)c1cc(Cl)ccc1Cl`, `O=C(c1ccc(Cl)cc1)c1cc([N+](=O)[O-])ccc1N1CCOCC1` is lower in “activity change, negative = inhibition” value: -1.28% for the first, -4.74% for the second.

First: COC(=O)c1cc(C(=O)N2CCN(c3cccc(Cl)c3)CC2)cc([N+](=O)[O-])c1
Second: COC(=O)c1cccc(-n2sc3ccccc3c2=O)c1
The “activity change, negative = inhibition” value of the first is higher: -3.03% for the first, -6.16% for the second.

Going from `CCC1=Nc2cc(C(=O)NCc3ccco3)ccc2Sc2ccccc21` to `O=C(O)c1ccc(CSc2nnc(-c3ccco3)o2)cc1`, the “activity change, negative = inhibition” value rises from -2.12% to -0.305%.

Going from `CCCCC[C@H](O)/C=C/[C@@H]1[C@@H](C/C=C\CCCC(=O)O)[C@H]2CO[C@@H]1C2` to `CCCCC[C@H](O)/C=C/[C@@H]1[C@@H](C/C=C\CCCC(=O)O)[C@@H](O)C[C@H]1O`, the “activity change, negative = inhibition” value falls from -0.516% to -0.871%.

First: Cc1ccc(Nc2nc(-c3c(C)nc4ncccn34)cs2)cc1
Second: Cc1ccc2nc(NC(=O)c3ccccn3)sc2c1
The “activity change, negative = inhibition” value of the first is lower: -13% for the first, 14.4% for the second.

Going from `Cc1ccc2[nH]c(-c3cccc(F)c3)cc(=O)c2c1` to `Cc1cccc(OCCN2C(=O)C(=O)c3cc(C)ccc32)c1`, the “activity change, negative = inhibition” value rises from -3.54% to -1.66%.

Compared with `COc1cc2c(cc1OC)-c1cc(NC3CCCCC3)nc(=O)n1CC2`, `COc1cc2c(cc1OC)-c1cc(NC3CCCC3)nc(=O)n1CC2` is higher in “activity change, negative = inhibition” value: -0.939% for the first, -0.848% for the second.

First: COc1cc(S(=O)(=O)N2CCCCC2)ccc1NC(=O)/C=C/c1ccccc1
Second: CCOc1ccc2c(c1)C(C)=CC(C)(C)N2S(=O)(=O)c1ccc(NC(C)=O)cc1
The “activity change, negative = inhibition” value of the first is higher: -1.13% for the first, -3.37% for the second.

First: COc1ccccc1C(=O)Nc1ccccc1SC(=O)c1ccccc1OC
Second: CCN1C(=O)c2cccc3c(NC(=O)c4ccc(OC)c(OC)c4)ccc1c23
The “activity change, negative = inhibition” value of the first is lower: -25.4% for the first, -6.01% for the second.

First: C[C@]12C=CC(=O)C=C1CC[C@@H]1[C@@H]2[C@@H](O)C[C@@]2(C)[C@H]1CC[C@]2(O)C(=O)COC(=O)CCC(=O)O
Second: OC[C@H]1O[C@@H](n2cnc3c(NC4CCCC4)nc(Cl)nc32)[C@H](O)[C@@H]1O
The “activity change, negative = inhibition” value of the first is lower: -1.59% for the first, -0.38% for the second.

Going from `C/C(Cl)=C\Cn1c(O)c(N=NC(N)=S)c2cc(Br)ccc21` to `Cc1ccc(N=Nc2c(C)[nH]n(C(N)=S)c2=O)cc1`, the “activity change, negative = inhibition” value falls from 64.8% to 0.657%.

Going from `Cc1[nH]n(C(N)=S)c(=O)c1N=Nc1ccc2ccccc2c1` to `CC(Oc1ccc(Br)cc1)c1nc2c3ccccc3nc(=S)n2[nH]1` (configuration not stated), the “activity change, negative = inhibition” value rises from -3.53% to 349%.

Compared with `O=C1N/C(=C/c2ccc(N3CCOCC3)o2)C(=O)N1c1cccc(Cl)c1`, `Cc1ccc(NS(=O)(=O)c2cc(-c3n[nH]c(=O)c4ccccc34)ccc2C)cc1` is higher in “activity change, negative = inhibition” value: -6% for the first, -3.87% for the second.

Going from `COc1c(Br)cc(Br)cc1/C=N/NC(=O)c1cccnc1` to `CCOc1ccccc1/C=N/Nc1nc2c(N)ncnc2n1[C@H]1O[C@@H](CO)[C@H](O)[C@@H]1O`, the “activity change, negative = inhibition” value rises from -0.0712% to 0.035%.

First: CSc1nc(SCC(=O)NCc2ccco2)c2c3c(sc2n1)COC(C)(C)C3
Second: Cc1nnc(C)n1/N=C/c1cc2ccccc2nc1Cl
The “activity change, negative = inhibition” value of the first is lower: -2.6% for the first, -2.19% for the second.

With `COc1ccc(C2=NC(C)(C)Cc3cc(OC)c(OC)cc32)cc1OC` the “activity change, negative = inhibition” value was 0.417%.

In the case of `COc1cc(/C=C/c2ccc3cccc(O)c3n2)cc(Br)c1OC`, the Potency is reported as 10.3 µM (active).
For `O=C(Nc1ccc(N2CCN(C(=O)c3ccc(Cl)cc3)CC2)cc1)c1ccc([N+](=O)[O-])o1`, the Potency was 16.4 µM (active).
In the case of `Cc1[nH]n(C(N)=S)c(=O)c1N=Nc1cccc(Cl)c1`, the Potency is reported as 20.6 µM (active).
